An excerpt weighted towards active compounds, which were near 3.2% of everything screened.
pS6 MEF inh: Acumen qHTS Assay for Inhibitors of the mTORC1 Signaling Pathway in MEF (Tsc2-/-, p53-/-) Cells: Sytravon. Potency, µM (doses to about 38.3 µM), for the others: at the top dose activity change, negative = inhibition, most hits filed as inhibitors. 44,000 compounds, 0.78% hits. Tsc2-/- p53-/- MEF, phospho-rpS6 immunofluorescence/PI, 24 h;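 further: potency means the concentration at half of the fitted maximal effect; plate controls were DMSO for no effect and rapamycin for full effect; nearly all actives have a fitted effect of over 50% in size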
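Immunofluorescence of rpS6 phosphorylation in Tsc2-/-, p53-/- MEFs after 24 h compound exposure, normalized to propidium iodide signal. Activity is expressed as % positive cells, thresholded with 7.5 nM rapamycin.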
p53null 32C kill: qHTS Screen for Compounds that Selectively Target Cancer Cells with p53 Mutations: Cytotoxicity of p53 Null Cells at the Permissive Temperature | H1299-neo p53 null cells, ATP luminescence, 24 h, 32C | 55,000 compounds, 0.62% hits | Potency, µM (top dose mostly 46.1 µM), inactives show at the highest dose activity change, negative = cytotoxicity, most hits filed as cytotoxic | AID 903, 2007;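 further: potency means the concentration at half of the fitted maximal effect; 0% = DMSO only and -100% = full killing by 100 µM tamoxifen; nearly all actives have a fitted effect of over 55% in size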
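We seeded p53-null H1299-neo cells, incubated them overnight at 37C, and added compounds across a range up to 46 uM. After 24 hours at 32C, ATP reagent was applied for 20 min at room temperature and luminescence recorded.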
PMP22 txn prim: Cell-based coincidence reporter assay to measure PMP22 gene transcription in S16 Pmp22-F2sN cells - Primary screen; S16 Pmp22-F2sN Schwann cells, FLuc/NLuc coincidence luminescence, 24 h; Potency, µM (highest dose often 57.5 µM), without a hit: top-dose activity change, negative = inhibition, usual class: inhibitors; 43,000 compounds, 2% hits; AID 1508649, 2021; active means clear falling dose curves in both reporters; inconclusive means both reporters move, but less clearly or upward; inactive means either reporter flat; the % is the NLuc reporter signal; further: potency means the concentration at half of the fitted maximal effect; on the % scale 0 is the no-effect control and ±100 the full control effect
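Reporter cells (S16 Pmp22-F2sN, 500–1,000 per well) exposed to compounds for 24 h, 37C, 5% CO2; lysis with FLuc read after 10 min, then Stop&Glo and NLuc read after 10 min.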
S16 F2sN tox: Cell viability qHTS assay in S16 Pmp22-F2sN cells | S16 Pmp22-F2sN Schwann cells (luciferase reporters placed in the Pmp22 gene) viability, CellTiter-Glo, 24 h | Potency, µM (highest dose often 57.5 µM), inactives show at the highest dose activity change, negative = cytotoxicity, most hits filed as cytotoxic | 43,000 compounds, 0.48% hits; further: potency means the concentration at half of the fitted maximal effect; on the % scale 0 is the no-effect control and ±100 the full control effect; nearly all actives have a fitted effect of over 65% in size
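Seed 500-1,000 S16 Pmp22-F2sN cells per well in phenol-red-free DMEM with 10% heat-inactivated FBS; pin-add 23 nL compound; incubate 24 h at 37C; add CellTiter-Glo, wait 15 min protected from light; read luminescence.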
p53null 39C kill: qHTS Screen for Compounds that Selectively Target Cancer Cells with p53 Mutations: Cytotoxicity of p53 Null Cells at the Nonpermissive Temperature; H1299 p53-null (neo) cells, 39C, ATPlite viability, 24 h; Potency, µM (top dose mostly 46.1 µM), without a hit: top-dose activity, negative = cell killing, most hits filed as cytotoxic; 55,000 compounds, 0.97% hits;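 further: potency means the concentration at half of the fitted maximal effect; 0% = DMSO only and -100% = full killing by 100 µM tamoxifen; nearly all actives have a fitted effect of over 50% in size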
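Concentration-response (up to 46 uM) was run for 24 h at the nonpermissive 39C on H1299-p53A138V or H1299-neo cells. ATP content was measured with ATPlite luminescence. AC50 values were Hill-modeled after normalizing between DMSO and 100 uM tamoxifen killing.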
NLuc sat counter: Biochemical NLuc saturation counterscreen for small molecule modulators of PMP22 gene expression - Nano-Glo assay | shares compounds with PMP22 txn prim | Secreted NLuc enzyme (filtered S16 cell medium), Nano-Glo luminescence | Potency, µM (titrated, usually from 57.5 µM), for inactives: at the highest dose activity change, negative = inhibition, actives largely listed as inhibitors | 690 compounds, 4% hits | AID 1508638, 2021; further: potency means the concentration at half of the fitted maximal effect; on the % scale 0 is the no-effect control and ±100 the full control effect
NLuc Km counter: Biochemical coelenterazine-based NLuc counterscreen for small molecule modulators of PMP22 gene expression - Km assay; shares compounds with PMP22 txn prim; secreted NLuc enzyme, coelenterazine luminescence, Km conditions; Potency, µM (doses to about 57.5 µM), inactives show top-dose activity change, negative = inhibition, hits mostly inhibitors; 690 compounds, 5% hits; further: potency means the concentration at half of the fitted maximal effect; on the % scale 0 is the no-effect control and ±100 the full control effect
FLuc counter: Biochemical FLuc counterscreen for small molecule modulators of PMP22 gene expression | purified P. pyralis FLuc, luminescence, 10 min | AID 1508640, 2021 | shares compounds with PMP22 txn prim | Potency, µM (highest dose often 57.5 µM), inactives show at the highest dose activity, negative = inhibition, hits mostly inhibitors | 690 tested, under 10 active; further: % of control where 0% means no effect
Target sequence (P08659 whole entry, looked up): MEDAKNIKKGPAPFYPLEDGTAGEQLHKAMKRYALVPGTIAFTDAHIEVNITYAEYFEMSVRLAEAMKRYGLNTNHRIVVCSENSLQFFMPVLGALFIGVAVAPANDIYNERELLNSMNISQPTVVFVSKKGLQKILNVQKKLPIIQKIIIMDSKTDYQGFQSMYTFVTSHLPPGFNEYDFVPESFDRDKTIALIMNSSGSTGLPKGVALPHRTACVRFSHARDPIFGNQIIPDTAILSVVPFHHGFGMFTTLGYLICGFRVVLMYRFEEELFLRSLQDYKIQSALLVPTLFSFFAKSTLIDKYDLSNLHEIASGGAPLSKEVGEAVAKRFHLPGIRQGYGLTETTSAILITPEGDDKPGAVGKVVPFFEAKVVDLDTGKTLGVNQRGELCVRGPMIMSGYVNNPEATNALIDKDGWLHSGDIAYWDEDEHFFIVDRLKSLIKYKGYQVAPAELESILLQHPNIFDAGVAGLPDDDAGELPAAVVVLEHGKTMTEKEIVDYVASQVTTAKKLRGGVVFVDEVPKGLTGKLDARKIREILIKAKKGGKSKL
S16 viab conf: Cell viability qHTS assay in S16 Pmp22-F2sN cells - Confirmatory screen | shares compounds with PMP22 txn prim | S16 Schwann cells viability, CellTiter-Glo ATP luminescence, 24 h | Potency, µM (doses to about 57.5 µM), without a hit: top-dose activity change, negative = viability loss, hits mostly cytotoxic | 690 compounds, 7% hits | AID 1508641, 2021; further: potency means the concentration at half of the fitted maximal effect; on the % scale 0 is the no-effect control and ±100 the full control effect
PMP22 txn conf: Cell-based coincidence reporter assay to measure PMP22 gene transcription in S16 Pmp22-F2sN cells - Confirmatory screen; shares compounds with PMP22 txn prim; S16 Schwann cells Pmp22-F2sN, dual luciferase, 24 h; Potency, µM (titrated, usually from 57.5 µM), for inactives: at the highest dose activity change, negative = inhibition, most hits filed as inhibitors; 690 compounds, 22% hits; active means clear falling dose curves in both reporters; inconclusive means both reporters move, but less clearly or upward; inactive means either reporter flat; the % is the FLuc reporter signal; further: potency means the concentration at half of the fitted maximal effect
* = called active by the depositor; ? = inconclusive; . = no result given. Unless noted, the call rests on the fitted dose curve; in most records, active means well fitted curve in the direction sought with a large enough effect; inconclusive means small, poorly fitted or top-dose-only effect, or another doubt; inactive means no such curve, though single readings can be large; an effect the other way counts as inactive or inconclusive.

SMILES | pS6 MEF inh | p53null 32C kill | PMP22 txn prim | S16 F2sN tox | p53null 39C kill | others
CCc1ccc(CNC(=O)CSc2c3c(nc4ccc(Cl)cc24)CCCC3)cc1 | -0.3% | 4.3% | 6.23µM* | -1.2% | 5.2% | NLuc sat counter=-8.0%;NLuc Km counter=?;FLuc counter=4.6%;S16 viab conf=4.4%;PMP22 txn conf=?
COc1ccc(OC)c(Nc2c3c(nc4ccccc24)CCC3)c1 | 5.21µM* | -21.7% | 8.43µM* | ? | ? | NLuc sat counter=-13.3%;NLuc Km counter=-4.9%;FLuc counter=-0.3%;S16 viab conf=-4.0%;PMP22 txn conf=1.45µM*
CCCN(CCC)CCCNC(=O)c1cc2c(=O)oc3ccc(C)cc3c2s1 | -14.3% | 1.6% | ? | ? | -4.3% | NLuc sat counter=-7.1%;NLuc Km counter=-1.1%;FLuc counter=-6.8%;S16 viab conf=?;PMP22 txn conf=?
CSc1nc2sc3c(c2c(=O)n1-c1ccc(C)c(Cl)c1)CCN(C(C)=O)C3 | -2.2% | -3.1% | -13.7% | 12.3% | -1.7%
O=C(CN1C(=O)c2cccc3cccc1c23)Nc1ccccc1Br | -5.4% | -3.6% | 4.6% | 3.1% | -15.8%
CCN(C(=O)CN(C)S(=O)(=O)c1ccc2c(c1)n(C)c(=O)c(=O)n2C)c1cccc(C)c1 | -22.9% | 1.2% | 6.48µM* | -17.3% | 3.5% | NLuc sat counter=-13.5%;NLuc Km counter=5.3%;FLuc counter=-7.1%;S16 viab conf=12.9%;PMP22 txn conf=-3.9%
COc1cc2ccccc2cc1C(=O)Nc1ccc2oc(-c3cccc(Cl)c3Cl)nc2c1 | ? | 2.7% | 4.22µM* | ? | 37.5% | NLuc sat counter=-10.3%;NLuc Km counter=0.7%;FLuc counter=-27.8%;S16 viab conf=27.3µM*;PMP22 txn conf=12.2µM*
Cc1ccc(-n2nc(CO)c(C(=O)NCCO)n2)cc1 | 2.0% | ? | 5.9% | 9.2% | ?
CCN(CC)c1cc(C)c2cc(NC(=O)/C=C/c3ccccc3Cl)ccc2n1 | ? | -2.6% | 11.9µM* | ? | ? | NLuc sat counter=?;NLuc Km counter=-16.6%;FLuc counter=-24.5%;S16 viab conf=?;PMP22 txn conf=?
Cc1cc(NCc2ccc(Cl)cc2)n2cnnc2n1 | -16.2% | -7.4% | ? | ? | -26.5%
CC(=O)N1CCC2(CC1)OC(=O)C(C)=C2C(=O)NCc1ccccc1Cl | 6.2% | -7.5% | -6.8% | 5.2% | -8.1%
COc1ccc2c(c1)-c1nc(NC(=O)c3cc(Cl)ccc3OC)sc1CC2 | 3.4% | -5.6% | 17µM* | -2.9% | -25.1% | NLuc sat counter=-14.7%;NLuc Km counter=-9.2%;FLuc counter=2.0%;S16 viab conf=?;PMP22 txn conf=?
O=C(CCc1nnc2n(Cc3ccccc3Cl)c(=O)c3ccccc3n12)Nc1ccccc1 | 0.5% | -0.6% | 12.6µM* | 7.4% | 6.3% | NLuc sat counter=-6.8%;NLuc Km counter=1.2%;FLuc counter=-4.8%;S16 viab conf=-48.4%;PMP22 txn conf=?
CCN(CC)CCCNc1sc(S(=O)(=O)c2ccccc2)nc1S(=O)(=O)c1ccc(Cl)cc1 | 9.27µM* | 2.5% | ? | ? | ?
CCc1ccccc1NC(=O)CSc1ncc(S(=O)(=O)c2ccc(C(C)C)cc2)c(N)n1 | 0.3% | 24.5% | 17.9µM* | -2.1% | 12.0% | NLuc sat counter=?;NLuc Km counter=1.0%;FLuc counter=4.8%;S16 viab conf=21.4%;PMP22 txn conf=?
Cc1cc(Cl)ccc1NS(=O)(=O)c1c(C(=O)N2CCCCCC2)c(C)n(C)c1C | 0.0% | 1.2% | 14.9% | 3.3% | -14.4%
Cc1ccc(C(=O)COC(=O)CCC(=O)Nc2ccc(Oc3ccccc3)cc2)cc1C | 2.7% | -0.2% | 0.1% | -5.5% | -20.5%
COc1ccc(C(=O)NCc2ccc3c(c2)CCN3C(=O)c2ccc(F)cc2)cc1 | 0.7% | -10.4% | 1.8% | 11.5% | -18.8%
CCSc1ncc(Cl)c(C(=O)Nc2ccccc2)n1 | . | -14.8% | . | . | .
CCCCn1c(=O)c2oc3ccccc3c2n(CC(=O)Nc2ccc(CC)cc2)c1=O | 1.0% | 0.0% | 14.2µM* | 14.4% | -9.7% | NLuc sat counter=-10.2%;NLuc Km counter=5.0%;FLuc counter=-11.9%;S16 viab conf=-3.9%;PMP22 txn conf=?
COc1cc(O)ccc1-c1nc2ccc(Br)cn2c1Nc1ccccc1C | -11.3% | ? | ? | 2.2% | 20µM*
CCOc1ccc(NC(=O)c2cc(=O)c3ccc(C)c(C)c3o2)cc1 | -4.2% | 14.9% | ? | 2.4% | 4.8%
Cc1ccc(NC(=O)Cn2c(=O)n(Cc3ccc4c(c3)OCO4)c(=O)c3ccc(C(=O)NC4CCCCC4)cc32)c(C)c1 | -8.9% | 10.1% | 8.43µM* | 4.0% | 27.1% | NLuc sat counter=-1.5%;NLuc Km counter=-3.4%;FLuc counter=0.6%;S16 viab conf=-25.1%;PMP22 txn conf=?
CCCCCOc1ccc(/C=C/C(=O)Nc2sc(C(C)=O)c(C)c2C(=O)OCC)cc1OC | -10.3% | 3.6% | 7.51µM* | 19.0% | 26.8% | NLuc sat counter=0.6%;NLuc Km counter=-1.0%;FLuc counter=-2.5%;S16 viab conf=4.6%;PMP22 txn conf=-6.8%
CCOc1ccc(NC(=O)Cn2nnc(C(=O)Nc3ccc(OCC)cc3)c2N)cc1 | -2.0% | -24.6% | -11.2% | 1.2% | ?
COc1cc(NC(=O)c2c(C)oc3c2C2=NCCN2C=N3)cc(OC)c1OC | -9.3% | 5.1% | -9.6% | ? | -17.4%
O=C(NCCCN1CCN(c2ccc(F)cc2)CC1)c1ccc2nc(Cc3ccccc3)oc2c1 | -3.9% | 2.7% | 15.8µM* | -9.9% | -6.9% | NLuc sat counter=-17.5%;NLuc Km counter=3.3%;FLuc counter=0.4%;S16 viab conf=-12.7%;PMP22 txn conf=?
O=C(CCn1cnnn1)Nc1cc(C(F)(F)F)cc(C(F)(F)F)c1 | -5.0% | -16.3% | 3.95µM* | -4.7% | -0.6% | NLuc sat counter=-10.0%;NLuc Km counter=2.7%;FLuc counter=-10.4%;S16 viab conf=0.6%;PMP22 txn conf=?
Cc1ccccc1Nc1c(-c2ccc(N3CCOCC3)cc2)nc2cccc(C)n12 | 1.3% | ? | -25.4% | -10.5% | ?
